# The supplement of paper PMC4466140
# Columns and labels:
# Test in all cases: SPOT peptide array binding signal intensity (averaged, normalized) (arbitrary units (background-subtracted, floor 0; scale differs between SH3 domains)); higher = stronger binding of the SH3 domain to the peptide
# AgAbp1 = molecular target: AgAbp1
# Procedure, shortened: (§1)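 Detection of bound protein relied on anti-GST antibody, an HRP anti-mouse secondary and luminol, with imaging and quantification in Genespotter. The bound protein was GST-fused SH3 domains from four yeast species, incubated at 10 μg/ml overnight at 4°C in TBS-based blocking buffer on cellulose membranes carrying synthetic 15-mer peptides with cysteines replaced by serines. Binding signal is normalized, background-subtracted spot intensity averaged over replicates, in arbitrary units that differ between domains.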
# AgBbc1 = molecular target: AgBbc1
# Procedure, shortened: as §1
# AgBem1-D1 = molecular target: AgBem1-D1
# Procedure, shortened: as §1
# AgBzz1-D1 = molecular target: AgBzz1-D1
# Procedure, shortened: as §1
# AgBzz1-D2 = molecular target: AgBzz1-D2
# Procedure, shortened: as §1
# AgCyk3 = molecular target: AgCyk3
# Procedure, shortened: as §1
# AgFus1 = molecular target: AgFus1
# Procedure, shortened: as §1
# AgHof1 = molecular target: AgHof1
# Procedure, shortened: as §1
# AgHse1 = molecular target: AgHse1
# Procedure, shortened: as §1
# AgLsb1 = molecular target: AgLsb1
# Procedure, shortened: as §1
# AgLsb4 = molecular target: AgLsb4
# Procedure, shortened: as §1
# AgMyo5 = molecular target: AgMyo5
# Procedure, shortened: as §1
# AgNbp2 = molecular target: AgNbp2
# Procedure, shortened: as §1
# AgRvs167 = molecular target: AgRvs167
# Procedure, shortened: as §1
# AgSho1 = molecular target: AgSho1
# Procedure, shortened: as §1
# AgSla1-D1-D2 = molecular target: AgSla1-D1-D2
# Procedure, shortened: as §1
# AgSla1-D3 = molecular target: AgSla1-D3
# Procedure, shortened: as §1
# CaAbp1-D1 = molecular target: CaAbp1-D1
# Procedure, shortened: as §1
# CaAbp1-D2 = molecular target: CaAbp1-D2
# Procedure, shortened: as §1
# CaBbc1 = molecular target: CaBbc1
# Procedure, shortened: as §1
# CaBem1-D1 = molecular target: CaBem1-D1
# Procedure, shortened: as §1
# CaBzz1-D1 = molecular target: CaBzz1-D1
# Procedure, shortened: as §1
# CaBzz1-D2 = molecular target: CaBzz1-D2
# Procedure, shortened: as §1
# CaCyk3 = molecular target: CaCyk3
# Procedure, shortened: as §1
# CaFus1 = molecular target: CaFus1
# Procedure, shortened: as §1
# CaHof1 = molecular target: CaHof1
# Procedure, shortened: as §1
# CaHse1 = molecular target: CaHse1
# Procedure, shortened: as §1
# CaLsb1 = molecular target: CaLsb1
# Procedure, shortened: as §1
# CaLsb4 = molecular target: CaLsb4
# Procedure, shortened: as §1
# CaMyo5 = molecular target: CaMyo5
# Procedure, shortened: as §1
# CaNbp2 = molecular target: CaNbp2
# Procedure, shortened: as §1
# CaRvs167 = molecular target: CaRvs167
# Procedure, shortened: as §1
# CaRvs167-3 = molecular target: CaRvs167-3
# Procedure, shortened: as §1
# CaSho1 = molecular target: CaSho1
# Procedure, shortened: as §1
# CaSla1-D1-D2 = molecular target: CaSla1-D1-D2
# Procedure, shortened: as §1
# CaSla1-D3 = molecular target: CaSla1-D3
# Procedure, shortened: as §1
# ScAbp1 = molecular target: ScAbp1
# Procedure, shortened: as §1
# ScBbc1 = molecular target: ScBbc1
# Procedure, shortened: as §1
# ScBem1-D1 = molecular target: ScBem1-D1
# Procedure, shortened: as §1
# ScBzz1-D1 = molecular target: ScBzz1-D1
# Procedure, shortened: as §1
# ScBzz1-D2 = molecular target: ScBzz1-D2
# Procedure, shortened: as §1
# ScCyk3 = molecular target: ScCyk3
# Procedure, shortened: as §1
# ScFus1 = molecular target: ScFus1
# Procedure, shortened: as §1
# ScHof1 = molecular target: ScHof1
# Procedure, shortened: as §1
# ScHse1 = molecular target: ScHse1
# Procedure, shortened: as §1
# ScLsb1 = molecular target: ScLsb1
# Procedure, shortened: as §1
# ScLsb2 = molecular target: ScLsb2
# Procedure, shortened: as §1
# ScLsb3 = molecular target: ScLsb3
# Procedure, shortened: as §1
# ScLsb4 = molecular target: ScLsb4
# Procedure, shortened: as §1
# ScMyo3 = molecular target: ScMyo3
# Procedure, shortened: as §1
# ScMyo5 = molecular target: ScMyo5
# Procedure, shortened: as §1
# ScNbp2 = molecular target: ScNbp2
# Procedure, shortened: as §1
# ScPex13 = molecular target: ScPex13
# Procedure, shortened: as §1
# ScRvs167 = molecular target: ScRvs167
# Procedure, shortened: as §1
# ScSho1 = molecular target: ScSho1
# Procedure, shortened: as §1
# ScSla1-D1-D2 = molecular target: ScSla1-D1-D2
# Procedure, shortened: as §1
# ScSla1-D3 = molecular target: ScSla1-D3
# Procedure, shortened: as §1
# SpAbp1-D1 = molecular target: SpAbp1-D1
# Procedure, shortened: as §1
# SpBbc1 = molecular target: SpBbc1
# Procedure, shortened: as §1
# SpBzz1-D1 = molecular target: SpBzz1-D1
# Procedure, shortened: as §1
# SpBzz1-D2 = molecular target: SpBzz1-D2
# Procedure, shortened: as §1
# SpCyk3 = molecular target: SpCyk3
# Procedure, shortened: as §1
# SpHof1 = molecular target: SpHof1
# Procedure, shortened: as §1
# SpHof1-2 = molecular target: SpHof1-2
# Procedure, shortened: as §1
# SpHof1-3 = molecular target: SpHof1-3
# Procedure, shortened: as §1
# SpHse1 = molecular target: SpHse1
# Procedure, shortened: as §1
# SpLsb1 = molecular target: SpLsb1
# Procedure, shortened: as §1
# SpLsb4 = molecular target: SpLsb4
# Procedure, shortened: as §1
# SpMyo1 = molecular target: SpMyo1
# Procedure, shortened: as §1
# SpNbp2 = molecular target: SpNbp2
# Procedure, shortened: as §1
# SpPex13 = molecular target: SpPex13
# Procedure, shortened: as §1
# SpRvs167 = molecular target: SpRvs167
# Procedure, shortened: as §1
# SpSla1-D1-D2 = molecular target: SpSla1-D1-D2
# Procedure, shortened: as §1
# SpSla1-D3 = molecular target: SpSla1-D3
# Procedure, shortened: as §1
binder,measurement,setting,value
VATSTSPKLPPRGKQ,SPOT peptide array binding signal intensity,AgAbp1,3
same,SPOT peptide array binding signal intensity,AgBbc1,548
same,SPOT peptide array binding signal intensity,AgBem1-D1,8.5
same,SPOT peptide array binding signal intensity,AgBzz1-D1,84
same,SPOT peptide array binding signal intensity,AgBzz1-D2,100
same,SPOT peptide array binding signal intensity,AgCyk3,≤ 0
same,SPOT peptide array binding signal intensity,AgFus1,5
same,SPOT peptide array binding signal intensity,AgHof1,9.5
same,SPOT peptide array binding signal intensity,AgHse1,24
same,SPOT peptide array binding signal intensity,AgLsb1,290
same,SPOT peptide array binding signal intensity,AgLsb4,4510
same,SPOT peptide array binding signal intensity,AgMyo5,≤ 0
same,SPOT peptide array binding signal intensity,AgNbp2,4
same,SPOT peptide array binding signal intensity,AgRvs167,745
same,SPOT peptide array binding signal intensity,AgSho1,18
same,SPOT peptide array binding signal intensity,AgSla1-D1-D2,3.5
same,SPOT peptide array binding signal intensity,AgSla1-D3,1.5
same,SPOT peptide array binding signal intensity,CaAbp1-D1,87
same,SPOT peptide array binding signal intensity,CaAbp1-D2,79.5
same,SPOT peptide array binding signal intensity,CaBbc1,521
same,SPOT peptide array binding signal intensity,CaBem1-D1,19.5
same,SPOT peptide array binding signal intensity,CaBzz1-D1,93
same,SPOT peptide array binding signal intensity,CaBzz1-D2,96.5
same,SPOT peptide array binding signal intensity,CaCyk3,≤ 0
same,SPOT peptide array binding signal intensity,CaFus1,80
same,SPOT peptide array binding signal intensity,CaHof1,0.5
same,SPOT peptide array binding signal intensity,CaHse1,37
same,SPOT peptide array binding signal intensity,CaLsb1,1
same,SPOT peptide array binding signal intensity,CaLsb4,3500
same,SPOT peptide array binding signal intensity,CaMyo5,4.75
same,SPOT peptide array binding signal intensity,CaNbp2,2
same,SPOT peptide array binding signal intensity,CaRvs167,1970
same,SPOT peptide array binding signal intensity,CaRvs167-3,≤ 0
same,SPOT peptide array binding signal intensity,CaSho1,13
same,SPOT peptide array binding signal intensity,CaSla1-D1-D2,32
same,SPOT peptide array binding signal intensity,CaSla1-D3,≤ 0
same,SPOT peptide array binding signal intensity,ScAbp1,21.5
same,SPOT peptide array binding signal intensity,ScBbc1,18.8
same,SPOT peptide array binding signal intensity,ScBem1-D1,≤ 0
same,SPOT peptide array binding signal intensity,ScBzz1-D1,61.5
same,SPOT peptide array binding signal intensity,ScBzz1-D2,17.5
same,SPOT peptide array binding signal intensity,ScCyk3,≤ 0
same,SPOT peptide array binding signal intensity,ScFus1,2.5
same,SPOT peptide array binding signal intensity,ScHof1,3.25
same,SPOT peptide array binding signal intensity,ScHse1,3
same,SPOT peptide array binding signal intensity,ScLsb1,268
same,SPOT peptide array binding signal intensity,ScLsb2,31
same,SPOT peptide array binding signal intensity,ScLsb3,6600
same,SPOT peptide array binding signal intensity,ScLsb4,3830
same,SPOT peptide array binding signal intensity,ScMyo3,≤ 0
same,SPOT peptide array binding signal intensity,ScMyo5,3.25
same,SPOT peptide array binding signal intensity,ScNbp2,5
same,SPOT peptide array binding signal intensity,ScPex13,882
same,SPOT peptide array binding signal intensity,ScRvs167,2350
same,SPOT peptide array binding signal intensity,ScSho1,40.5
same,SPOT peptide array binding signal intensity,ScSla1-D1-D2,17
same,SPOT peptide array binding signal intensity,ScSla1-D3,≤ 0
same,SPOT peptide array binding signal intensity,SpAbp1-D1,97
same,SPOT peptide array binding signal intensity,SpBbc1,0.25
same,SPOT peptide array binding signal intensity,SpBzz1-D1,286
same,SPOT peptide array binding signal intensity,SpBzz1-D2,≤ 0
same,SPOT peptide array binding signal intensity,SpCyk3,≤ 0
same,SPOT peptide array binding signal intensity,SpHof1,1.25
same,SPOT peptide array binding signal intensity,SpHof1-2,0.5
same,SPOT peptide array binding signal intensity,SpHof1-3,61.2
same,SPOT peptide array binding signal intensity,SpHse1,0.5
same,SPOT peptide array binding signal intensity,SpLsb1,623
same,SPOT peptide array binding signal intensity,SpLsb4,6830
same,SPOT peptide array binding signal intensity,SpMyo1,≤ 0
same,SPOT peptide array binding signal intensity,SpNbp2,≤ 0
same,SPOT peptide array binding signal intensity,SpPex13,2
same,SPOT peptide array binding signal intensity,SpRvs167,3730
same,SPOT peptide array binding signal intensity,SpSla1-D1-D2,2
same,SPOT peptide array binding signal intensity,SpSla1-D3,≤ 0
DLFKPLPEPPTELGR,SPOT peptide array binding signal intensity,AgAbp1,2.5
same,SPOT peptide array binding signal intensity,AgBbc1,≤ 0
same,SPOT peptide array binding signal intensity,AgBem1-D1,≤ 0
same,SPOT peptide array binding signal intensity,AgBzz1-D1,22
same,SPOT peptide array binding signal intensity,AgBzz1-D2,≤ 0
same,SPOT peptide array binding signal intensity,AgCyk3,1
same,SPOT peptide array binding signal intensity,AgFus1,1
same,SPOT peptide array binding signal intensity,AgHof1,≤ 0
same,SPOT peptide array binding signal intensity,AgHse1,27
same,SPOT peptide array binding signal intensity,AgLsb1,≤ 0
same,SPOT peptide array binding signal intensity,AgLsb4,5
same,SPOT peptide array binding signal intensity,AgMyo5,≤ 0
same,SPOT peptide array binding signal intensity,AgNbp2,≤ 0
same,SPOT peptide array binding signal intensity,AgRvs167,0.333
same,SPOT peptide array binding signal intensity,AgSho1,1410
same,SPOT peptide array binding signal intensity,AgSla1-D1-D2,≤ 0
same,SPOT peptide array binding signal intensity,AgSla1-D3,≤ 0
same,SPOT peptide array binding signal intensity,CaAbp1-D1,≤ 0
same,SPOT peptide array binding signal intensity,CaAbp1-D2,≤ 0
same,SPOT peptide array binding signal intensity,CaBbc1,≤ 0
same,SPOT peptide array binding signal intensity,CaBem1-D1,≤ 0
same,SPOT peptide array binding signal intensity,CaBzz1-D1,≤ 0
same,SPOT peptide array binding signal intensity,CaBzz1-D2,≤ 0
same,SPOT peptide array binding signal intensity,CaCyk3,≤ 0
same,SPOT peptide array binding signal intensity,CaFus1,7
same,SPOT peptide array binding signal intensity,CaHof1,1
same,SPOT peptide array binding signal intensity,CaHse1,16
same,SPOT peptide array binding signal intensity,CaLsb1,≤ 0
same,SPOT peptide array binding signal intensity,CaLsb4,≤ 0
same,SPOT peptide array binding signal intensity,CaMyo5,≤ 0
